Results: PubChem BioAssay AID1851 (National Center for Advancing Translational Sciences (NCATS), 2009)
“And” between values parts separate entries of the source, which are not always exact repeats. Identical values can stand only once. The campaign covered roughly 16,000 compounds. About 5,700 (36%) were called active. Inconclusive results (about 24%) are left out. The call rests on the fitted dose curve; in most records, active means well fitted curve in the direction sought with a large enough effect; inconclusive means small, poorly fitted or top-dose-only effect, or effect the other way; inactive means no such curve, though single readings can be large or run the other way. This is one part of the list. Square brackets hold non-standard residues; d marks the D form. Peptide text beside a SMILES is read from it.

biological target: Cytochrome P450 1A2 (Homo sapiens) (UniProt P05177); assay: Cytochrome panel assay with activity outcomes; conditions: recombinant CYP, pro-luciferin dealkylation, luminescence, p450-cyp1a2; series mostly up to 57.1 µM
On the % scale 0 is the no-effect control and ±100 the full control effect.

Sequence of Cytochrome P450 1A2 (Homo sapiens) (P05177 whole entry, looked up): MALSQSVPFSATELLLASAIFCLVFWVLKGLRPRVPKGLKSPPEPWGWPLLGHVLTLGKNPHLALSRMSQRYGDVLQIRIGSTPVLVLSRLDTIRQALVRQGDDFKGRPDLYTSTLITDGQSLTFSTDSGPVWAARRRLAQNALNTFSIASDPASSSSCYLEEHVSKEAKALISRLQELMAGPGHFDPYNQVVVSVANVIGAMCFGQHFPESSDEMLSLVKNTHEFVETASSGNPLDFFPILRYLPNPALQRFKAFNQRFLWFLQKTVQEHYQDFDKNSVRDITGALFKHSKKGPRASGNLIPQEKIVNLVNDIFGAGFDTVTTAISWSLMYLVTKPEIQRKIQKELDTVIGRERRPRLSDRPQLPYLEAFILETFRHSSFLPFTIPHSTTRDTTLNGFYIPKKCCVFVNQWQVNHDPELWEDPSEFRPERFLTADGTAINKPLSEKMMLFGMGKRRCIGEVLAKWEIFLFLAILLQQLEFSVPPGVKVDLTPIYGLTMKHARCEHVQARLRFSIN

activity, negative = inhibition, inactive:
COc1ccc(O[C@H]2C=C[C@@H](c3ccccc3)O[C@H]2COC(=O)CC/C(C)=N\O[C@@H](C)CN2CCCCc3nc(C)c(C)cc32)cc1 -2.12% [at 11.4 µM], CC1(C)OC[C@@H]2O[C@H](n3cnc4c(N)nc(Cl)nc43)[C@@H](OS(C)(=O)=O)[C@@H]2O1 -14.5% [at 2.29 µM], COc1ccc(O[C@H]2C=C[C@@H](c3ccccc3)O[C@@H]2CON=C(C)C)cc1 -2.27% [at 11.4 µM], C/C(CCN1CCc2nc(-c3ccccc3)c(-c3ccccc3)cc2C1)=N\OC[C@@H](O)COCc1ccco1 -6.41% [at 11.4 µM], N[C@H](CO)C(=O)NCC(=O)O (H-[dS]-Gly-OH) 3.56% [at 2.29 µM], C[C@@H]1O[C@H](O[C@@H]2[C@@H](Oc3cc(O)c4c(c3)O[C@H](c3ccc(O)cc3)CC4=O)O[C@@H](CO)[C@@H](O)[C@H]2O)[C@@H](O)[C@H](O)[C@@H]1O -11.8% [at 25.6 µM], CC1(C)N=C(N)N=C(N)N1CCCCc1ccccc1 -4.32% [at 2.29 µM], Oc1c(Br)cc(CN(Cc2cc(Br)c(O)c(Br)c2)C2CCCCC2)cc1Br -5.68% [at 2.29 µM], C[C@]1(c2ccccc2)O[C@@H]2C[C@@H]3[C@@H]4CCC5=CC(=O)C=C[C@@]5(C)[C@]4(F)[C@H](O)C[C@]3(C)[C@@]2(C(=O)CO)O1 -16.4% [at 2.29 µM], NCc1nnn(Cc2ccccc2)c1N 2.27% [at 11.4 µM], C=C1C=C(Br)C2(OCCCO2)[C@H]2OC12 (stereo not given in full) -2.64% [at 11.4 µM], COc1ccc(OC)c(-c2cc(C(=O)O)c3cc4ccccc4cc3n2)c1 -21.4% [at 2.29 µM], O=C1[C@H]2[C@H]3[C@H](O)[C@H](O)C/C(=N/OC[C@@H](O)COCc4ccco4)[C@H]3CC[C@@H]2C(=O)N1C[C@@H]1CCCO1 -17.3% [at 11.4 µM], C[C@H]1C[C@H]2[C@H]3CCC4=CC(=O)C=C[C@@]4(C)[C@]3(F)[C@H](O)C[C@]2(C)[C@@]1(O)C(=O)COP(=O)(O)O 2.48% [at 11.4 µM], C[C@H]1CC[C@H]2C(=O)N[C@H](Cc3ccccc3)C(=O)N2[C@@H]1c1ccccc1 -2.57% [at 11.4 µM], [Cu].[O-]/N=C1/C(=[OH+])Nc2ccccc21.[O-]Nc1c(O)[nH]c2ccccc12 -20.1% [at 2.29 µM], CC(C)(CN)CN 2.94% [at 11.4 µM], O=C(O)CNCCc1ccccc1 -1.5% [at 11.4 µM], CC(C)=CCC/C(C)=C/CO/N=C1/C[C@@H](O)[C@@H](O)[C@@H]2[C@@H]3C(=O)N(Cc4ccc5c(c4)OCO5)C(=O)[C@H]3CC[C@H]12 -9.49% [at 11.4 µM], N=c1ccn2c(n1)O[C@H]1[C@@H](OP(=O)(O)O)[C@H](CO)O[C@H]12 -3.14% [at 2.29 µM], Nc1nc(-c2cccc([N+](=O)[O-])c2)cc(-c2cc(-c3cccc([N+](=O)[O-])c3)nc(N)n2)n1 0.313% [at 2.29 µM]

AC50, active:
O=C(COC(=O)c1cccnc1Nc1cccc(C(F)(F)F)c1)NCc1ccc2c(c1)OCO2 3.55 µM, Cn1nc(C(F)(F)F)c(/C=N/OCc2c(Cl)cccc2Cl)c1Cl 1.26 µM, CN(C)Cc1ccccc1-c1nccc(N(C)C)n1 12.6 µM, CCOC(=O)COc1c(C=O)cc(Br)cc1OC 4.47 µM, COc1ccccc1CNc1ncncc1-c1ccccc1C(F)(F)F 15.8 µM, COc1cc(/C=C\c2ccc(OC)cc2OC)cc(OC)c1 0.794 µM, O=S(=O)(NCCCCCCc1ccccc1)c1cccc2c(Cl)cccc12 15.8 µM, Cc1ccccc1Oc1ncnc2sccc12 12.6 µM, NC(N)=N/N=C(\c1ccc(Cl)cc1)C1CC1 0.794 µM, CCC(=O)Nc1cc2c(cc1C(=O)c1ccccc1)OCCO2 25.1 µM, COc1cc(Br)c(C(C)NC(=O)c2cccc(Br)c2)cc1OC (stereo not given) 12.6 µM, CC(=O)c1cc(C)ccc1OC(=O)CCN1C(=O)C2C3c4ccccc4C(c4ccccc43)C2C1=O (stereo not given) 15.8 µM, Cn1c(=O)c2nc(-c3ccccc3)oc2c2ccccc21 0.398 µM, CNc1ncnc2ccc(-c3ccccc3CN(C)C)cc12 3.16 µM, O=C(Nc1cccnc1)C1COc2ccccc2O1 (stereo not given) 11.2 µM, CCOC(=O)c1c(-c2ccccc2)nc2ccccn12 1.12 µM, CSC1=C(C#N)C(c2ccccc2Cl)C2=C(N1)c1ccccc1C2=O (stereo not given) 0.708 µM, Cc1noc(NS(=O)(=O)c2ccc(N/C=C/C(=O)c3ccc4c(c3)OCO4)cc2)c1C 12.6 µM, CN(C/C=C\c1ccccc1)Cc1cccc2ccccc12 2 µM, COC(=O)/C(=C\C(=O)c1ccccc1)Nc1cccc(C(F)(F)F)c1 2.24 µM, Cc1ccc(NC(=O)Nc2nc(-c3ccc(C)s3)cs2)cc1 1.58 µM, C=CCc1cc(C=O)cc(OC)c1OCc1ccc(Cl)cc1 1.12 µM, Cc1noc(C)c1COc1cccc(C(=O)OCC(=O)N2CC(=O)Nc3ccccc32)c1 25.1 µM, CCN(CC)CCC[C@H](C)Nc1c2ccc(Cl)cc2nc2ccc(OC)cc12 2 µM and 1 µM, CCSc1ccc2c(c1)N(CCCN1CCN(C)CC1)c1ccccc1S2 0.316 µM, Cc1ccc(-c2nc3c(=O)n(C)c4ccccc4c3o2)cc1 0.398 µM, COc1ccc(NC(C)=O)cc1NC(=O)CN1CCN(C2c3ccccc3-c3ccccc32)CC1 28.2 µM, N#CC1=C(N)OC2=C(CC/C2=C\c2ccccc2)C1c1ccccc1 (stereo not given) 2.51 µM, CN(C)CCCN1c2ccc3ccccc3c2Sc2cccc(Cl)c21 1 µM, CN(Cc1ccco1)c1ccnc(-c2cccc(C#N)c2)n1 0.398 µM, C=CCSc1ncccc1C(=O)NCc1ccc(C)cc1 0.794 µM, Cc1ccc2c(c1)N(CCC(=O)NCc1cccnc1)C(=O)CO2 3.16 µM, COc1ccc(/C=N/NC(N)=S)cc1OC(=O)c1cccc2ccccc12 1.58 µM, CCOC(=O)C1=C(c2ccccc2)OC(N)=C(C#N)C1c1ccc(Cl)s1 (stereo not given) 0.398 µM, O=C1CC(=Nc2ccccc2)NN1c1ccccc1 6.31 µM, O=C(NNC(=O)C1CC(c2cccnc2)=NO1)Nc1cccc(F)c1 (stereo not given) 14.1 µM, Oc1ccc2ccccc2c1C=NCc1c(O)ccc2ccccc12 1.58 µM, Cc1cccc(CNc2ncncc2-c2cccnc2)c1 0.794 µM, Cn1nccc1C(=O)Nc1ccc(Cl)cc1 4.47 µM, Cc1ccccc1-c1nc(-c2ccc(NC(=O)c3cccs3)cc2)no1 14.1 µM, O=C(NCCc1ccccn1)c1cc(C(=O)C2CCCCC2)c[nH]1 14.1 µM

AC50, inactive:
CCn1c(CC(=O)Nc2ccc(C)cc2)nnc1SCC(=O)Nc1nc(C)cs1, COc1ccc(OCC(=O)NNC(=O)c2ccc(-c3ccccc3)cc2)cc1, CCC(C)NC(=O)C1CCN(C(=O)c2ccccc2)CC1 (stereo not given), COC(=O)c1c(-c2ccccc2)csc1NC(=O)CSc1ncnc2sc(C)c(C)c12, O=C(CN1CCN(CC(=O)Nc2ccccc2Cl)CC1)Nc1ccc2c(c1)OCCO2, Cc1ccc(NC(=O)NNC(=O)C2CC(c3cccnc3)=NO2)cc1 (stereo not given), Cc1occc1C(=O)NNC(=O)Cc1ccccc1, CC(=O)N(C[C@@H](C)C(=O)O)c1c(I)cc(I)c(N)c1I, CC(CCc1ccccc1)NC(=O)C(=O)NCCO (stereo not given), O=C(CC(c1ccccc1)c1ccccc1)NCC1CCCO1 (stereo not given), CCOC(=O)c1c(C)nc2sc3c(=O)n(-c4ccc(C(C)=O)cc4)nnc3c2c1-c1ccc(Cl)cc1, Cc1noc(C)c1C(=O)N1CCC[C@@]2(CCN(Cc3ccccc3)C2)C1, Cc1ccc(NC(=S)N2CCN(C(=O)C3CCCO3)CC2)c(C)c1 (stereo not given), COc1ccc2oc(=O)c(C(=O)Oc3ccc(NC(C)=O)cc3)cc2c1, COc1ccc(C(C(=O)Nc2ccc(F)cc2)N(C(=O)Cn2nnc3ccccc32)C2CC2)cc1 (stereo not given), CCCCN1C(=O)CC(Sc2ccccc2C(=O)O)C1=O (stereo not given), COc1ccc(OC)c(Nc2nc(-c3cccc([N+](=O)[O-])c3)nc3ccccc23)c1, O=C(c1cc(C(F)(F)F)cc(C(F)(F)F)c1)N1CCC2(CC1)CN(c1ccncc1)C2, Cc1cc(CNC(=O)[C@H]2C[C@@H]2[C@H](NP(=O)(c2ccccc2)c2ccccc2)c2ccccc2)nn1C, COc1ccc(-c2nc3cnc(N4CCN(C)CC4)nc3n(CCC#N)c2=O)cc1, Cc1ccc(CSc2nnc(-c3ccncc3)n2CC2CCCO2)cc1 (stereo not given), COCCNC(=O)Cn1cnc2ccc(S(=O)(=O)N3CCC(C)CC3)cc2c1=O, CS(=O)(=O)N1CCC2(CCN(Cc3ccncc3)CC2)CC1, COCC(=O)N1CCC2(CC1)CN(c1ccccn1)C2, N=C(N)SCCc1cnc[nH]1, Cc1ccc(OCC(=O)Nc2ccc(S(=O)(=O)Nc3onc(C)c3C)cc2)cc1, Cc1ccc(CS(=O)(=O)CCC(=O)NCCN2CCCC2)cc1, COc1ccccc1CNC(=O)C1CC(=O)N(C2CCCC2)C1 (stereo not given), CCn1c(CCNC(=O)c2ccccc2Cl)n[nH]c1=S, O=C1C(O)=C(O)C(=O)C(O)=C1O, CN1CCN(c2ccc([N+](=O)[O-])cc2S(=O)(=O)N2CCOCC2)CC1, O=C(Nc1cccc(C(=O)Nc2ccc(S(=O)(=O)O)c3cc(S(=O)(=O)O)cc(S(=O)(=O)O)c23)c1)Nc1cccc(C(=O)Nc2ccc(S(=O)(=O)O)c3cc(S(=O)(=O)O)cc(S(=O)(=O)O)c23)c1, O=C(N/N=C/c1ccc(Sc2nc3ccccc3s2)c([N+](=O)[O-])c1)c1ccccn1
